In PubChem BioAssay (NCI):
Several values for one entry are separate records, joined by “and”; a condition that tells them apart may be missing. Identical values can stand only once. The panel holds about 79,000 compounds, 15% with a hit somewhere; the sample as a whole holds those more often. Activity calls are given as the source filed them. Cut-off read from the data, not from the text of the source: active = growth inhibition above about 70%; inactive = the rest.

Key:
[1] = NCI Yeast Anticancer Drug Screen. Data for the rad52 strain (AID 147);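 note: 0% = growth of vehicle-treated control cultures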; details: S. cerevisiae rad52 mutant growth inhibition, active compounds read high
Outline: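 Screen used a yeast mutant impaired in DNA repair. After compound exposure, growth was measured. Values reflect inhibition compared with vehicle-treated cells.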

[2] = NCI Yeast Anticancer Drug Screen. Data for the wt1 strain (AID 149);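 note: 0% = growth of vehicle-treated wt1 cultures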; details: S. cerevisiae wt1 strain (SPY 50644) growth inhibition, active compounds read high
Outline: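 Using yeast strain wt1, compound-induced growth inhibition was determined against vehicle-treated cultures.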

[3] = NCI Yeast Anticancer Drug Screen. Data for the rad50EPP+ strain (AID 151);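 note: 0% = growth of vehicle-treated control cultures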; details: S. cerevisiae rad50 mutant strain, active compounds read high
Outline: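 Exposing the rad50EPP+ strain to each compound, growth was compared with vehicle-only cultures to give inhibition.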

[4] = NCI Yeast Anticancer Drug Screen. Data for the mgt1 strain (AID 153); details: S. cerevisiae mgt1 mutant growth inhibition, active compounds read high
Outline: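 Genetically defined yeast (mgt1) treated with compound; inhibition of growth expressed against vehicle-treated controls.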

[5] = NCI Yeast Anticancer Drug Screen. Data for the rad50 strain (AID 155);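 note: 0% = growth of vehicle-only cultures of the same strain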; details: S. cerevisiae rad50 strain growth inhibition, active compounds read high
Outline: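 Relative growth inhibition (compound vs vehicle) was measured in yeast with a defined repair-gene alteration.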

[6] = NCI Yeast Anticancer Drug Screen. Data for the mec2-1 strain (AID 157); details: S. cerevisiae mec2-1 strain, active compounds read high
Outline: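 Readout is yeast growth inhibition, normalised to vehicle-treated controls, in the mec2-1 strain exposed to compound.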

[7] = NCI Yeast Anticancer Drug Screen. Data for the rad14 strain (AID 159);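 note: 0% = growth of vehicle-treated control cultures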; details: S. cerevisiae rad14 strain growth inhibition, active compounds read high
Outline: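 Screen for anticancer potential: a yeast strain altered in DNA damage repair is grown with compound, and reduced growth is quantified against vehicle controls.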

[8] = NCI Yeast Anticancer Drug Screen. Data for the sgs1 mgt1 strain (AID 161);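 note: 0% = growth of cultures given vehicle only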; details: S. cerevisiae sgs1 mgt1 strain, active compounds read high
Outline: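 Yeast cells carrying a defined DNA-repair defect were exposed to test compounds. Growth inhibition was measured relative to vehicle-treated controls.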

[9] = NCI Yeast Anticancer Drug Screen. Data for the CLN2oe strain (AID 163);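 note: 0% = growth of vehicle-only control cultures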; details: S. cerevisiae CLN2oe strain, active compounds read high
Outline: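 Values reflect how much compound exposure reduced yeast growth, referenced to vehicle-exposed cells. Assay organism is a strain with a defined genetic change affecting cell-cycle control.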

[10] = NCI Yeast Anticancer Drug Screen. Data for the cln2 rad14 strain (AID 165);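 note: 0% = growth equal to vehicle treated cultures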; details: S. cerevisiae cln2 rad14 strain, active compounds read high
Outline: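 Relative to vehicle controls, growth inhibition of compound-treated cln2 rad14 yeast was recorded.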

[11] = NCI Yeast Anticancer Drug Screen. Data for the bub3 strain (AID 167); details: S. cerevisiae bub3 mutant strain, active compounds read high
Outline: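 Screening used yeast with an engineered genetic alteration affecting cell cycle control. Compound-exposed cultures were compared with vehicle cultures, and reduced growth was taken as inhibition.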

[12] = NCI Yeast Anticancer Drug Screen. Data for the mlh1 strain (AID 171);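 note: 0% = growth of vehicle-treated control cultures of the same strain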; details: S. cerevisiae mlh1 strain growth inhibition, active compounds read high
Outline: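 Steps: expose the defined-mutant yeast strain to compound; expose a parallel culture to vehicle; measure growth; express compound effect as inhibition relative to the vehicle culture.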

[13] = NCI Yeast Anticancer Drug Screen. Data for the sgs1 strain (AID 173);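 note: 0% = growth of vehicle-only control cultures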; details: S. cerevisiae sgs1 mutant, active compounds read high
Outline: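 Treat defined-mutant yeast with compound; measure growth; calculate inhibition relative to vehicle-treated cells.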

[14] = NCI Yeast Anticancer Drug Screen. Data for the mlh1 rad18 strain (AID 175); details: S. cerevisiae mlh1 rad18 strain growth inhibition, active compounds read high
Outline: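 Test agents were incubated with a yeast strain of defined genotype (DNA damage repair defect). Inhibition of growth was derived by comparison with vehicle-exposed cultures.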

[15] = NCI Yeast Anticancer Drug Screen. Data for the rad18 strain (AID 177); details: S. cerevisiae rad18 mutant growth inhibition, active compounds read high
Outline: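 A genetically defined yeast mutant impaired in DNA damage repair was treated with test compounds, then its growth was measured against cultures receiving vehicle alone.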

[16] = NCI Yeast Anticancer Drug Screen. Data for the wt2 strain (AID 169);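 note: 0% = growth of vehicle-treated yeast cultures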; details: S. cerevisiae wt2 strain growth inhibition, active compounds read high
Outline: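 Values express reduction in yeast growth under compound treatment, referenced to vehicle-treated cells.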

[17] = at 5.0 µM (retest, dose inferred, filed as 0.5)
[18] = at 50.0 µM (retest, dose inferred, filed as 5.0)

Measured: growth inhibition

O=C(O)CNC(=S)Nc1ccccc1
active: [1]; at 100.0 µM 85% | [2]; at 100.0 µM 91% | [4]; at 33.0 µM 77% | [4]; at 100.0 µM 94% | [5]; [18] 82% | [5]; at 100.0 µM 93% | [6]; [18] 85% | [6]; at 100.0 µM 90% | [7]; at 100.0 µM 91% | [8]; [18] 91% | [9]; at 100.0 µM 86% | [10]; [18] 92% | [11]; [18] 85% | [11]; at 100.0 µM 89% | [12]; at 100.0 µM 93% | [13]; at 100.0 µM 91% | [14]; [18] 70% | [15]; at 100.0 µM 82%
inactive: [1]; at 1.2 µM -72% | [1]; at 3.7 µM -88% | [1]; at 11.0 µM -22% | [1]; at 33.0 µM 54% | [2]; at 1.2 µM -52% | [2]; at 3.7 µM -52% | [2]; at 11.0 µM -47% | [2]; at 33.0 µM 43% | [3]; at 1.2 µM -86% | [3]; at 3.7 µM -35% | [3]; at 11.0 µM -74% | [3]; at 33.0 µM -40% | [3]; at 100.0 µM 56% | [4]; at 1.2 µM -36% | [4]; at 3.7 µM -17% | [4]; at 11.0 µM 6% | [5]; at 1.2 µM -67% | [5]; at 3.7 µM -68% | [5]; [17] 51% | [5]; at 11.0 µM -48% | [5]; at 33.0 µM 53% | [5]; at 50.0 µM 4.35% and 69.5% | [6]; at 1.2 µM -68% | [6]; at 3.7 µM -21% | [6]; [17] 50% | [6]; at 11.0 µM -8% | [6]; at 33.0 µM 54% | [6]; at 50.0 µM 6.5% and 52.1% | [7]; at 1.2 µM -47% | [7]; at 3.7 µM -41% | [7]; at 11.0 µM -48% | [7]; at 33.0 µM 47% | [8]; [17] -9% | [8]; at 50.0 µM 5.2% and 64.6% | [9]; at 1.2 µM 2% | [9]; at 3.7 µM -9% | [9]; at 11.0 µM -3% | [9]; at 33.0 µM 52% | [10]; [17] 63% | [10]; at 50.0 µM 36.6% and 42% | [11]; at 1.2 µM -46% | [11]; at 3.7 µM -39% | [11]; [17] 6% | [11]; at 11.0 µM -15% | [11]; at 33.0 µM 49% | [11]; at 50.0 µM 8.5% and 53.4% | [12]; at 1.2 µM -63% | [12]; at 3.7 µM -56% | [12]; at 11.0 µM -30% | [12]; at 33.0 µM 53% | [13]; at 1.2 µM -55% | [13]; at 3.7 µM -51% | [13]; at 11.0 µM -39% | [13]; at 33.0 µM 56% | [14]; [17] 33% | [14]; at 50.0 µM 3.45% and 54.6% | [15]; at 1.2 µM -56% | [15]; at 3.7 µM -17% | [15]; at 11.0 µM -21% | [15]; at 33.0 µM 53%

COC1=C(N)C(=O)c2nc(-c3nc(C(=O)O)c(C)c(-c4ccc(OC)c(OC)c4O)c3N)ccc2C1=O
active: [1]; at 1.2 µM 97% | [1]; at 3.7 µM 97% | [1]; at 11.0 µM 98% | [1]; at 33.0 µM 98% | [1]; at 100.0 µM 97% | [2]; at 1.2 µM 98% | [2]; at 3.7 µM 99% | [2]; at 11.0 µM 99% | [2]; at 33.0 µM 99% | [2]; at 100.0 µM 98% | [3]; at 1.2 µM 91% | [3]; at 3.7 µM 93% | [3]; at 11.0 µM 94% | [3]; at 33.0 µM 96% | [3]; at 100.0 µM 96% | [4]; at 1.2 µM 97% | [4]; at 3.7 µM 98% | [4]; at 11.0 µM 98% | [4]; at 33.0 µM 98% | [4]; at 100.0 µM 98% | [5]; at 1.2 µM 96% | [5]; at 3.7 µM 97% | [5]; [17] 96% and 98% | [5]; at 11.0 µM 97% | [5]; at 33.0 µM 98% | [5]; [18] 97% and 98% | [5]; at 50.0 µM 93.5% and 92.5% | [5]; at 100.0 µM 97% | [6]; at 1.2 µM 96% | [6]; at 3.7 µM 98% | [6]; [17] 97% and 99% | [6]; at 11.0 µM 99% | [6]; at 33.0 µM 99% | [6]; [18] 98% and 99% | [6]; at 50.0 µM 94% | [6]; at 100.0 µM 98% | [7]; at 1.2 µM 98% | [7]; at 3.7 µM 98% | [7]; at 11.0 µM 98% | [7]; at 33.0 µM 98% | [7]; at 100.0 µM 98% | [8]; [18] 98% and 96% | [8]; at 50.0 µM 94.2% and 93.8% | [9]; at 1.2 µM 89% | [9]; at 3.7 µM 93% | [9]; at 11.0 µM 96% | [9]; at 33.0 µM 97% | [9]; at 100.0 µM 96% | [10]; [18] 98% and 92% | [10]; at 50.0 µM 93% and 92.2% | [11]; at 1.2 µM 95% | [11]; at 3.7 µM 97% | [11]; at 11.0 µM 98% | [11]; at 33.0 µM 97% | [11]; [18] 98% and 93% | [11]; at 50.0 µM 94% and 92.8% | [11]; at 100.0 µM 98% | [16]; at 1.2 µM 91% | [16]; at 3.7 µM 97% | [16]; at 11.0 µM 97% | [16]; at 33.0 µM 98% | [16]; at 100.0 µM 97% | [13]; at 1.2 µM 95% | [13]; at 3.7 µM 97% | [13]; at 11.0 µM 98% | [13]; at 33.0 µM 98% | [13]; at 100.0 µM 97% | [14]; [17] 97% and 99% | [14]; [18] 97% and 98% | [14]; at 50.0 µM 93% and 92.5% | [15]; at 1.2 µM 96% | [15]; at 3.7 µM 98% | [15]; at 11.0 µM 98% | [15]; at 33.0 µM 97% | [15]; at 100.0 µM 97%
inactive: [8]; [17] 16% and 59% | [10]; [17] 13% and 49% | [11]; [17] 14% and 30%
